The panel holds about 83,000 compounds, 20% with a hit somewhere; the sample as a whole holds those more often.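 Compound tested at a single concentration for 48 hours in 96-well plates; a percent growth value below 10 was scored as active.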 A number with no mark means an inactive call. Calls of active or inactive are those of the source.
The molecules below were run on TK-10 renal (assay: NCI-60 one-dose screen, 48 h (100 = growth as untreated, 0 = no growth, -100 = all killed)). Details: 10 µM unless noted.

Row | SMILES | growth
1 | COCCOC(=O)C1=C(C)NC(=S)NC1c1ccc2c(c1)OCO2 (stereo not drawn) | 104%
2 | O=S(=O)(Nc1ccc(F)c(Cl)c1)c1ccc(-c2cnc(C3CC3)o2)cc1 | 44%
3 | NCCN1CCN(c2nccc(-c3ccc4ccccc4c3)n2)CC1 | 73.9%
4 | CCN(CC)Cc1cc(Nc2c3ccc(Cl)cc3nc3c(C)cccc23)ccc1O | -60.5% (active)
5 | N#Cc1ccc(NC(=O)Nc2ccc(Cc3ccc(NC(=O)Nc4ccc(C#N)cc4)cc3)cc2)cc1 | 48.1%
6 | CCCCNc1ccc2c3c1cccc3c(=O)n1c3ccccc3nc21 | 70.2%
7 | O=C1O[C@H]([C@H](O)CO)C(O)=C1O | 104%
8 | CCC(=O)OCc1cccc(OC)c1 | 119%
9 | Cc1ccc2cnc(N)c(C#Cc3cncc(C(=O)Nc4ccc(CN5CCN(C)CC5)c(C(F)(F)F)c4)c3)c2c1 | -94.4% (active)
10 | CC#Cc1nc2ccccc2c(=O)[nH]1 | 48%
11 | COc1cc2c(cc1O)CCc1cc(O)cc(OC)c1-2 | 126%
12 | CCCCCCCCCCCCS(=O)CC(C)O (stereo not drawn) | 125%
13 | CCN(CC)CCCNc1cccc2c(SCc3ccccc3)ccnc12 | 63.7%
14 | COc1ccc(/C=C2\N=C3Sc4cc(Cl)ccc4C(=O)N3C2=O)cc1 | 107%
15 | O=C1C(Cl)=C(Cl)C(=O)c2c1nc1n2CCCC1 | 60%
16 | CN1CCN(Cc2ccc(NC(=O)c3cncc(C#Cc4c(N)ncc5ccc(C#N)cc45)c3)cc2C(F)(F)F)CC1 | 18.3%
17 | Nc1nc(SCc2ccccc2)c2ncn(C3CCCC3)c2n1 | 125%
18 | COc1cc(NC(N)=NCC(C)(C)COc2ccc(C(F)(F)F)cc2)cnc1C#N | 62.5%
19 | CCCCCCCCCCCCCCCC(=O)OCC1OC(n2cnc3c(=S)nc(N)[nH]c32)C(OC(=O)CCCCCCCCCCCCCCC)C1OC(=O)CCCCCCCCCCCCCCC (stereo not drawn) | 35.7%
20 | O=[N+]([O-])c1cccc(-c2nc3sccn3c2-c2ccnc(NCCCNS(=O)(=O)c3ccc(Br)cc3)n2)c1 | 102%

Row | SMILES | growth
21 | COc1ccc(-c2nc(Nc3cc(C)[nH]n3)c3ccccc3n2)cc1 | 53.3%
22 | O=C1Nc2c(ccc(Cl)c2Cl)/C1=C/c1cc(Br)c(O)c(Br)c1 | 96.7%
23 | Nc1nc2ccc(-c3nc4ccc5[nH]ncc5c4c4c3CCC4)cc2s1 | 22.3%
24 | Cc1cc(Cl)ccc1Nc1nc(C(F)(F)F)ccc1C(=O)N/N=C/c1ccc(F)cc1 | 0.832% (active)
25 | COc1ccc(C(=O)COc2ccc(/C=C3\Oc4ccc(Cl)cc4C3=O)cc2)cc1 | 105%
26 | CC[C@@H](C)OC(=O)c1nn(C(C)=O)c2ccccc12 | 105%
27 | CCN(CC)c1ccc(/C=C/C2=[N+](C)c3ccccc3C2(C)C)cc1 | 28.7%
28 | CCCCCCCCCCCCCCCC[N+]1(CC)CCCC1 | -59.1% (active)
29 | COc1cc(OC)c(/C=C/c2cc[n+](C)c3ccccc23)c(OC)c1 | 53.4%
30 | CC[C@H](Nc1nc(N)nc(C)c1C#N)c1nc2cccc(NCc3ccc(C(=O)NO)cc3)c2c(=O)n1-c1ccccc1 | 1.89% (active)
31 | O=C(CN1CCOCC1)Nc1ccc(Cn2nnc3c2C(=O)c2nnn(Cc4ccc(NC(=O)CN5CCOCC5)cc4)c2C3=O)cc1 | 79.7%
32 | COc1ccc2[nH]c(=O)c(/C=C/C(=O)c3ccc(Nc4nccc(-c5ccc6ccccc6c5)n4)cc3)cc2c1 | 103%
33 | OC(c1cccc(C(F)(F)F)c1)c1cnccc1NC1CCCCCC1 (stereo not drawn) | 60.4%
34 | CNC(=O)c1cc(Oc2ccc3nc(NC(=O)Nc4ccc(CN5CCOCC5)c(C(F)(F)F)c4)sc3c2)ccn1 | 43.9%
35 | O=c1c2cccc3c(Nc4ccccn4)ccc(c32)c2nc3ccccc3n12 | 65.8%
36 | CC(C)[C@@H]1CC[C@]2(C(=O)NCCCCN=C(N)N)CC[C@]3(C)[C@H](CC[C@@H]4[C@@]5(C)CCC(=O)C(C)(C)[C@@H]5CC[C@]43C)[C@@H]12 | 88.7%
37 | Cc1ccc2c(c1)n([O-])c1cc(Cl)ccc1[n+]2=O | 130%
38 | CC(C)(C)n1cc(-c2ccnc(NCCCNS(=O)(=O)c3cccc4ccccc34)c2)c(-c2cccc(O)c2)n1 | 74.8%
39 | COc1ccc(-c2cc(=O)[nH]c3c(OC)c4ccccc4c(OC)c23)cc1 | 47.8%

Each molecule was assayed on ACHN renal in the same assay as above. Details: 10 µM unless noted.

Row | SMILES | growth
40 | COCCOC(=O)C1=C(C)NC(=S)NC1c1ccc2c(c1)OCO2 (stereo not drawn) | 106%
41 | O=S(=O)(Nc1ccc(F)c(Cl)c1)c1ccc(-c2cnc(C3CC3)o2)cc1 | 44.5%
42 | NCCN1CCN(c2nccc(-c3ccc4ccccc4c3)n2)CC1 | 46.5%
43 | CCN(CC)Cc1cc(Nc2c3ccc(Cl)cc3nc3c(C)cccc23)ccc1O | -86.4% (active)
44 | N#Cc1ccc(NC(=O)Nc2ccc(Cc3ccc(NC(=O)Nc4ccc(C#N)cc4)cc3)cc2)cc1 | 31.2%
45 | CCCCNc1ccc2c3c1cccc3c(=O)n1c3ccccc3nc21 | 81.8%
46 | O=C1O[C@H]([C@H](O)CO)C(O)=C1O | 93.9%
47 | CCC(=O)OCc1cccc(OC)c1 | 93%
48 | Cc1ccc2cnc(N)c(C#Cc3cncc(C(=O)Nc4ccc(CN5CCN(C)CC5)c(C(F)(F)F)c4)c3)c2c1 | -99.6% (active)
49 | CC#Cc1nc2ccccc2c(=O)[nH]1 | 28.8%
50 | COc1cc2c(cc1O)CCc1cc(O)cc(OC)c1-2 | 95.4%
51 | CCCCCCCCCCCCS(=O)CC(C)O (stereo not drawn) | 105%
52 | CCN(CC)CCCNc1cccc2c(SCc3ccccc3)ccnc12 | 102%
53 | COc1ccc(/C=C2\N=C3Sc4cc(Cl)ccc4C(=O)N3C2=O)cc1 | 92.1%
54 | O=C1C(Cl)=C(Cl)C(=O)c2c1nc1n2CCCC1 | -8.54% (active)
55 | CN1CCN(Cc2ccc(NC(=O)c3cncc(C#Cc4c(N)ncc5ccc(C#N)cc45)c3)cc2C(F)(F)F)CC1 | -92.8% (active)
56 | Nc1nc(SCc2ccccc2)c2ncn(C3CCCC3)c2n1 | -81.5% (active)
57 | COc1cc(NC(N)=NCC(C)(C)COc2ccc(C(F)(F)F)cc2)cnc1C#N | 62.9%
58 | CCCCCCCCCCCCCCCC(=O)OCC1OC(n2cnc3c(=S)nc(N)[nH]c32)C(OC(=O)CCCCCCCCCCCCCCC)C1OC(=O)CCCCCCCCCCCCCCC (stereo not drawn) | 75%
59 | O=[N+]([O-])c1cccc(-c2nc3sccn3c2-c2ccnc(NCCCNS(=O)(=O)c3ccc(Br)cc3)n2)c1 | 46.7%

Row | SMILES | growth
60 | COc1ccc(-c2nc(Nc3cc(C)[nH]n3)c3ccccc3n2)cc1 | 42.8%
61 | O=C1Nc2c(ccc(Cl)c2Cl)/C1=C/c1cc(Br)c(O)c(Br)c1 | 70.8%
62 | Nc1nc2ccc(-c3nc4ccc5[nH]ncc5c4c4c3CCC4)cc2s1 | 17.7%
63 | Cc1cc(Cl)ccc1Nc1nc(C(F)(F)F)ccc1C(=O)N/N=C/c1ccc(F)cc1 | 7.12% (active)
64 | COc1ccc(C(=O)COc2ccc(/C=C3\Oc4ccc(Cl)cc4C3=O)cc2)cc1 | 109%
65 | CC[C@@H](C)OC(=O)c1nn(C(C)=O)c2ccccc12 | 108%
66 | CCN(CC)c1ccc(/C=C/C2=[N+](C)c3ccccc3C2(C)C)cc1 | -1.03% (active)
67 | CCCCCCCCCCCCCCCC[N+]1(CC)CCCC1 | 9.99% (active)
68 | COc1cc(OC)c(/C=C/c2cc[n+](C)c3ccccc23)c(OC)c1 | 71.8%
69 | CC[C@H](Nc1nc(N)nc(C)c1C#N)c1nc2cccc(NCc3ccc(C(=O)NO)cc3)c2c(=O)n1-c1ccccc1 | 4.61% (active)
70 | O=C(CN1CCOCC1)Nc1ccc(Cn2nnc3c2C(=O)c2nnn(Cc4ccc(NC(=O)CN5CCOCC5)cc4)c2C3=O)cc1 | 58.7%
71 | COc1ccc2[nH]c(=O)c(/C=C/C(=O)c3ccc(Nc4nccc(-c5ccc6ccccc6c5)n4)cc3)cc2c1 | 103%
72 | OC(c1cccc(C(F)(F)F)c1)c1cnccc1NC1CCCCCC1 (stereo not drawn) | 43.9%
73 | CNC(=O)c1cc(Oc2ccc3nc(NC(=O)Nc4ccc(CN5CCOCC5)c(C(F)(F)F)c4)sc3c2)ccn1 | 16.2%
74 | O=c1c2cccc3c(Nc4ccccn4)ccc(c32)c2nc3ccccc3n12 | 76.1%
75 | CC(C)[C@@H]1CC[C@]2(C(=O)NCCCCN=C(N)N)CC[C@]3(C)[C@H](CC[C@@H]4[C@@]5(C)CCC(=O)C(C)(C)[C@@H]5CC[C@]43C)[C@@H]12 | 79.6%
76 | Cc1ccc2c(c1)n([O-])c1cc(Cl)ccc1[n+]2=O | 114%
77 | CC(C)(C)n1cc(-c2ccnc(NCCCNS(=O)(=O)c3cccc4ccccc34)c2)c(-c2cccc(O)c2)n1 | 36.7%
78 | COc1ccc(-c2cc(=O)[nH]c3c(OC)c4ccccc4c(OC)c23)cc1 | 50.5%

Source: PubChem BioAssay (NCI)
